The values below come from PubChem BioAssay (EPA / NIEHS).

Experiment [1] is described as follows: CCTE_Shafer_MEA_dev_network_spike_peak: CCTE's Neural Network Formation Assay for Mean Number of Electrodes in Network Spike, Shafer Lab (AID 2284049).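 As to AC50: fitted for loss of signal meaning fewer electrodes in network spikes than DMSO.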 An outline of the steps:
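Network-spike peak electrode count from recordings on days 5, 7, 9 and 12 was combined as trapezoidal area under the curve. Rat cortical cultures were treated continuously from plating, with compound renewed at each feed (DIV 5, 9); fits versus DMSO.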

A short description of experiment [2]: CCTE_Shafer_MEA_dev_spike_duration_mean: CCTE's Neural Network Formation Assay for Mean Spike Duration, Shafer Lab (AID 2284051).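 Also: mean network spike duration pooled as area under curve over DIV 5 to 12 recordings.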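 As to AC50: potency for a decrease in mean network spike duration versus DMSO.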 In a few lines: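 Primary rat cortical neurons on 16-electrode MEA wells (PEI-coated, laminin in plating drop), exposed from plating through DIV 12 with compound renewed at DIV 5 and 9. Mean network-spike duration recorded DIV 5, 7, 9, 12; trapezoidal AUC across days, DMSO baseline.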

Experiment [3] can be described thus: CCTE_Shafer_MEA_dev_network_spike_duration_std: CCTE's Neural Network Formation Assay for Standard Deviation of Network Spike Duration, Shafer Lab (AID 2284052).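 Also: area under curve of spike duration SD across recording days 5 to 12; hits are decreases in network spike duration SD versus DMSO vehicle.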 An outline of the steps: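 Primary rat cortical neurons on PEI-coated 16-electrode MEA wells, exposed from plating day 0 through day 12 with compound renewed at DIV 5 and 9. Network spike duration SD recorded on days 5, 7, 9, 12, collapsed as trapezoidal AUC; loss-of-signal fit versus DMSO.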

Experiment [4] is described as follows: CCTE_Shafer_MEA_dev_per_network_spike_spike_percent: CCTE's Neural Network Formation Assay for Percent of Spikes in a Network Spike, Shafer Lab (AID 2284054). An outline of the steps:
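Rat primary cortical neurons were grown on 48-well MEA plates (16 electrodes/well), exposed from plating day 0 through day 12, with treatment renewed on DIV 5 and 9. Percent of spikes within 0.05 s network-spike peaks was measured, summarised as AUC across days 5, 7, 9, 12.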

Experiment [5] can be described thus: CCTE_Shafer_MEA_dev_LDH: CCTE's Lactate Dehydrogenase Assay for Cytotoxicity in the Neural Network Formation Assay, Shafer Lab (AID 2284068; active = hit-call score of the fitted dose curve at least 0.9, where 1 is the maximum;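 also: exposure for twelve days from plating with re-dosing on DIV 5 and 9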). An outline of the steps:
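Primary rat cortical neurons were plated on PEI/laminin MEA plates and exposed from day 0 for twelve days, with compound renewed at DIV 5 and 9. Cytotoxicity was determined by spectrophotometric LDH assay relative to DMSO.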

Experiment [6] can be described thus: CCTE_Shafer_MEA_acute_AB: CCTE's Alamar Blue Assay for Cytotoxicity in the Neural Acute Assay, Shafer Lab (AID 2284069; active = hit-call score of the fitted dose curve at least 0.9, where 1 is the maximum;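 also: active compounds lower the viability signal compared with DMSO wells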). An outline of the steps:
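Primary rat cortical neurons on MEA plates, exposed acutely after baseline recording on day 13 or 15 post-plating. Viability by CellTiter Blue resazurin reduction (1:6 reagent dilution), fluorescence 544/590 nm; loss of signal versus DMSO.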

The subject of another experiment is DIO2 (gene 1734). The experiment can be described thus: CCTE_GLTED_hDIO2: CCTE's human Deiodinase 2 (DIO2) Inhibition Assay, Great Lakes Toxicology and Ecology Division (GLTED) Lab (AID 2284050; active = hit-call score of the fitted dose curve at least 0.9, where 1 is the maximum). In a few lines: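 Cell-free human DIO2 enzyme was incubated with test chemical for 3 h; iodide liberated from substrate was then quantified by the Sandell-Kolthoff reaction (absorbance), run in triplicate. Loss of signal versus DMSO baseline indicated inhibition.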

The next experiment concerns DIO3 (gene 1735). The experiment can be described thus: CCTE_GLTED_hDIO3: CCTE's human Deiodinase 3 (DIO3) Inhibition Assay, Great Lakes Toxicology and Ecology Division (GLTED) Lab (AID 2284055; active = hit-call score of the fitted dose curve at least 0.9, where 1 is the maximum;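 as to AC50: potency is for inhibition seen as loss of released iodide signal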). In a few lines:
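Cell-free assay with human DIO3 enzyme produced by adenovirus expression; enzyme incubated with test chemical for 3 hours. Liberated iodide then measured by Sandell-Kolthoff absorbance; loss of signal versus DMSO baseline indicates inhibition, run in triplicate.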

Several values for one entry are separate records, joined by “and”; a condition that tells them apart may be missing. Identical values can stand only once. Inconclusive results are not listed. The source holds several records for some structures; these can differ, active in one and inactive in another. Activity calls are given as the source filed them. The calls were made as follows, unless noted: active = hit-call score of the fitted dose curve at least 0.9, where 1 is the maximum; inactive = score below 0.9.

By AC50 is commonly meant the concentration at which the activity in the assay is half-maximal.

`COP(=S)(OC)Oc1nc(Cl)c(Cl)cc1Cl`: the compound was called inactive in experiment [1], in experiment [2], in experiment [3], in experiment [4] and in experiment [5].
As for `CON(C)C(=O)Nc1ccc(Cl)c(Cl)c1`, in experiment [6], the call was inactive.
On to `COC(=O)N(OC)c1ccccc1COc1ccn(-c2ccc(Cl)cc2)n1`, for which the half-maximal activity concentration (AC50) in experiment [1] is 72.5 nM (active) and 15.9 nM (active); in experiment [2], 88.7 nM (active) and 9.7 nM (active); in experiment [3], 78.8 nM (active); in experiment [4], 157 nM (active) and 13.6 nM (active); in experiment [5], 54.7 nM (active) and 5.99 nM (active). Moreover, the call in experiment [3] and in experiment [6] was inactive.
For the compound `CCCCC(CC)COC(=O)c1ccccc1C(=O)OCC(CC)CCCC` (stereo unspecified), the AC50 in experiment [1] is 15 µM (active) and 423 nM (active) and 8.09 µM (active); in experiment [2] it was 9.35 µM (active) and 4.75 µM (active); in experiment [3], 3050 nM (active); in experiment [4] it was 7.71 µM (active) and 22.4 µM (active); in experiment [5] it was 11.3 µM (active). Further, the outcome in experiment [2], in experiment [3], in experiment [4] and in experiment [5] was inactive.
Regarding `CN(C)C(=S)SSC(=S)N(C)C`, the AC50 in experiment [1] was 0.0107 µM (active); in the experiment on DIO2 (gene 1734), 55.7 µM (active); in experiment [2], 0.00527 µM (active); in experiment [3] it was 7.05 nM (active); in experiment [4], 0.00821 µM (active); with DIO3 (gene 1735) it was 43.1 µM (active). In addition, the concentration at half-maximal activity (AC50) in experiment [5] was 0.00506 µM (active).
Consider `O=C(O)c1nc(Cl)ccc1Cl`, for which, in experiment [6], the compound was classed as inactive.
In the case of `Cc1c(F)c(F)c(COC(=O)C2C(/C=C(\Cl)C(F)(F)F)C2(C)C)c(F)c1F` (stereo unspecified), the AC50 in experiment [2] is 2.15 µM (active); in experiment [3], 893 nM (active); in experiment [4], 1.45 µM (active); in experiment [5], 18 µM (active). In experiment [6], the call was inactive.
On to `CO/C=C(/C(=O)OC)c1ccccc1Oc1cc(Oc2ccccc2C#N)ncn1`, for which the AC50 in experiment [1] was 1.48 µM (active) and 1.44 µM (active); in experiment [2], 1.08 µM (active) and 874 nM (active); in experiment [3] it was 840 nM (active) and 974 nM (active); in experiment [4], 1.83 µM (active) and 433 nM (active); in experiment [5], 507 nM (active) and 1.41 µM (active). Besides, in experiment [6], the compound was classed as inactive.
As to `Fc1ccc(Oc2ccnc3cc(Cl)cc(Cl)c23)cc1`, the concentration at half-maximal activity (AC50) in the experiment on DIO2 (gene 1734) is 10.1 µM (active); with DIO3 (gene 1735) it was 0.965 µM (active). In addition, the compound was classed as inactive in experiment [6].
Consider `CCOP(=S)(OCC)SCn1c(=O)oc2cc(Cl)ccc21`, for which, in experiment [6], the outcome was inactive.
In the case of `CC1COC(Cn2cncn2)(c2ccc(Oc3ccc(Cl)cc3)cc2Cl)O1` (stereo unspecified), the compound was classed as inactive in experiment [6].
`C#CCOS(=O)OC1CCCCC1Oc1ccc(C(C)(C)C)cc1` (stereo unspecified): in experiment [6], the outcome was inactive.
On the same count and under the same terms, in the case of `CC(Oc1ccc(Cl)cc1Cl)C(=O)O` (stereo unspecified) it was “inactive”; in that of `CS/C(C)=N/OC(=O)N(C)SN(C)C(=O)O/N=C(\C)SC`, “inactive”.
In the case of `Cc1ccc(-c2c(Cl)nc(C#N)n2S(=O)(=O)N(C)C)cc1`, the half-maximal activity concentration (AC50) in experiment [1] was 21.8 µM (active); in the experiment with DIO2 (gene 1734), 81.8 µM (active); in experiment [2], 29.7 µM (active); in experiment [5], 30.3 µM (active). The compound was called inactive (in experiment [3]; in experiment [4]; in the experiment with DIO3 (gene 1735); in experiment [6]).
Consider `N#CC(CCc1ccc(Cl)cc1)(Cn1cncn1)c1ccccc1` (stereo unspecified), for which the outcome in experiment [6] was inactive.
`CCOc1cc(Oc2ccc(C(F)(F)F)cc2Cl)ccc1[N+](=O)[O-]`: the half-maximal activity concentration (AC50) in experiment [1] was 6.67 µM (active); in experiment [2], 4.18 µM (active); in experiment [3] it was 1130 nM (active); in experiment [4] it was 13.2 µM (active); in experiment [5] it was 17.7 µM (active).
Take `CCCC1COC(Cn2cncn2)(c2ccc(Cl)cc2Cl)O1` (stereo unspecified): in experiment [6], the result was inactive.
As for `C=CCC1=C(C)[C@@H](OC(=O)[C@@H]2[C@@H](C=C(C)C)C2(C)C)CC1=O`, in experiment [1], the concentration at half-maximal activity (AC50) was 10 µM (active). Moreover, the call in experiment [3], in experiment [4] and in experiment [6] was inactive.
`CCNc1nc(Cl)nc(NC(C)C)n1`: the compound was classed as inactive (in experiment [1]; in the experiment on DIO2 (gene 1734); in experiment [2]; in experiment [3]; in experiment [4]; in experiment [6]). Besides, the AC50 in the experiment with DIO3 (gene 1735) is 21.7 µM (active).
As to `CC(C)Oc1cc(-n2nc(C(C)(C)C)oc2=O)c(Cl)cc1Cl`, in experiment [6], the compound was called inactive.
